# According to the supplement of paper PMC12282887:
# ± gives the standard deviation of the averaged measurements.
# Key:
# Experiment in all cases: promoter activity interaction Z-score (Lux/OD deviation from empty-vector control); higher = stronger promoter induction by the compound
# [1] = tested on: E. coli BW25113 acrABp lux reporter
# In short: (§1)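 E. coli BW25113, as wild type or one of three single-gene deletion strains, carried low-copy luxCDABE promoter reporters and grew in 40 µl LB Lennox in 384-well plates at 37°C, with OD600 and luminescence read every 30 min for 12 h. Each compound was run at four 1:2 dilutions in biological duplicates, integration spanned 0–8 h for wild type and 1–9 h for deletion strains, and wells under 10% of the median growth value were dropped. The score is the Z-transformed residual of growth-normalised luminescence fitted against a control.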
# [2] = tested on: E. coli BW25113 marRABp lux reporter
# In short: as §1
# [3] = tested on: E. coli BW25113 micFp lux reporter
# In short: as §1
# [4] = tested on: E. coli BW25113 ompFp lux reporter
# In short: as §1
# [5] = tested on: E. coli BW25113 robp lux reporter
# In short: as §1
# [6] = tested on: E. coli BW25113 soxSp lux reporter
# In short: as §1
# [7] = tested on: E. coli BW25113 tolCp lux reporter
# In short: as §1
# [8] = 20 µg/ml, genetic background: wild type
# [9] = 20 µg/ml, genetic background: ΔmarA
# [10] = 20 µg/ml, genetic background: Δrob
# [11] = 20 µg/ml, genetic background: ΔsoxS
# [12] = 39.9 µg/ml, genetic background: wild type
# [13] = 39.9 µg/ml, genetic background: ΔmarA
# [14] = 39.9 µg/ml, genetic background: Δrob
# [15] = 39.9 µg/ml, genetic background: ΔsoxS
# [16] = 79.8 µg/ml, genetic background: wild type
# [17] = 79.8 µg/ml, genetic background: ΔmarA
# [18] = 79.8 µg/ml, genetic background: Δrob
# [19] = 79.8 µg/ml, genetic background: ΔsoxS
# [20] = 159.6 µg/ml, genetic background: wild type
# [21] = 159.6 µg/ml, genetic background: ΔmarA
# [22] = 159.6 µg/ml, genetic background: Δrob
# [23] = 159.6 µg/ml, genetic background: ΔsoxS
structure (smiles),measurement,setting,value
NC[C@H](O)c1ccc(O)c(O)c1 [Noradrenalin],promoter activity interaction Z-score,[1]; [8],0.191 ± 0.043
same,promoter activity interaction Z-score,[1]; [9],0.362 ± 0.59
same,promoter activity interaction Z-score,[1]; [10],0.47 ± 0.3
same,promoter activity interaction Z-score,[1]; [11],0.122 ± 0.4
same,promoter activity interaction Z-score,[1]; [12],0.0636 ± 0.28
same,promoter activity interaction Z-score,[1]; [13],0.359 ± 0.28
same,promoter activity interaction Z-score,[1]; [14],0.344 ± 0.66
same,promoter activity interaction Z-score,[1]; [15],0.23 ± 0.37
same,promoter activity interaction Z-score,[1]; [16],0.335 ± 0.023
same,promoter activity interaction Z-score,[1]; [17],-0.978 ± 0.27
same,promoter activity interaction Z-score,[1]; [18],0.541 ± 0.3
same,promoter activity interaction Z-score,[1]; [19],0.0112 ± 0.031
same,promoter activity interaction Z-score,[1]; [20],0.208 ± 0.26
same,promoter activity interaction Z-score,[1]; [21],0.422 ± 0.39
same,promoter activity interaction Z-score,[1]; [22],0.664 ± 0.6
same,promoter activity interaction Z-score,[1]; [23],0.626 ± 0.16
same,promoter activity interaction Z-score,[2]; [8],0.189 ± 0.16
same,promoter activity interaction Z-score,[2]; [9],0.444 ± 0.053
same,promoter activity interaction Z-score,[2]; [10],0.108 ± 0.12
same,promoter activity interaction Z-score,[2]; [11],0.239 ± 0.13
same,promoter activity interaction Z-score,[2]; [12],0.0664 ± 0.085
same,promoter activity interaction Z-score,[2]; [13],0.371 ± 0.24
same,promoter activity interaction Z-score,[2]; [14],0.256 ± 0.08
same,promoter activity interaction Z-score,[2]; [15],0.078 ± 0.037
same,promoter activity interaction Z-score,[2]; [16],0.253 ± 0.15
same,promoter activity interaction Z-score,[2]; [17],-0.0312 ± 0.044
same,promoter activity interaction Z-score,[2]; [18],-0.0145 ± 0.019
same,promoter activity interaction Z-score,[2]; [19],0.36 ± 0.27
same,promoter activity interaction Z-score,[2]; [20],0.17 ± 0.12
same,promoter activity interaction Z-score,[2]; [21],-0.0497 ± 0.011
same,promoter activity interaction Z-score,[2]; [22],0.0596 ± 0.2
same,promoter activity interaction Z-score,[2]; [23],0.217 ± 0.22
same,promoter activity interaction Z-score,[3]; [8],-0.0178 ± 0.045
same,promoter activity interaction Z-score,[3]; [9],0.0504 ± 0.056
same,promoter activity interaction Z-score,[3]; [10],-0.0409 ± 0.027
same,promoter activity interaction Z-score,[3]; [11],0.0398 ± 0.17
same,promoter activity interaction Z-score,[3]; [12],-0.101 ± 0.2
same,promoter activity interaction Z-score,[3]; [13],-0.00878 ± 0.065
same,promoter activity interaction Z-score,[3]; [14],-0.0156 ± 0.16
same,promoter activity interaction Z-score,[3]; [15],-0.114 ± 0.0037
same,promoter activity interaction Z-score,[3]; [16],0.00145 ± 0.18
same,promoter activity interaction Z-score,[3]; [17],-0.0653 ± 0.027
same,promoter activity interaction Z-score,[3]; [18],-0.14 ± 0.2
same,promoter activity interaction Z-score,[3]; [19],0.0484 ± 0.0015
same,promoter activity interaction Z-score,[3]; [20],-0.129 ± 0.14
same,promoter activity interaction Z-score,[3]; [21],-0.17 ± 0.03
same,promoter activity interaction Z-score,[3]; [22],-0.105 ± 0.047
same,promoter activity interaction Z-score,[3]; [23],-0.0781 ± 0.094
same,promoter activity interaction Z-score,[4]; [8],0.507 ± 0.061
same,promoter activity interaction Z-score,[4]; [9],0.708 ± 0.42
same,promoter activity interaction Z-score,[4]; [10],0.59 ± 0.074
same,promoter activity interaction Z-score,[4]; [11],0.138 ± 0.1
same,promoter activity interaction Z-score,[4]; [12],0.854 ± 0.025
same,promoter activity interaction Z-score,[4]; [13],0.48 ± 0.12
same,promoter activity interaction Z-score,[4]; [14],0.602 ± 0.42
same,promoter activity interaction Z-score,[4]; [15],0.403 ± 0.22
same,promoter activity interaction Z-score,[4]; [16],0.895 ± 0.33
same,promoter activity interaction Z-score,[4]; [17],0.0373 ± 0.12
same,promoter activity interaction Z-score,[4]; [18],0.307 ± 0.14
same,promoter activity interaction Z-score,[4]; [19],0.13 ± 0.09
same,promoter activity interaction Z-score,[4]; [20],1.01 ± 0.25
same,promoter activity interaction Z-score,[4]; [21],0.851 ± 0.14
same,promoter activity interaction Z-score,[4]; [22],0.476 ± 1.1
same,promoter activity interaction Z-score,[4]; [23],1.13 ± 0.2
same,promoter activity interaction Z-score,[5]; [8],0.547 ± 0.64
same,promoter activity interaction Z-score,[5]; [9],0.384 ± 0.1
same,promoter activity interaction Z-score,[5]; [10],0.384 ± 0.47
same,promoter activity interaction Z-score,[5]; [11],1.12 ± 0.86
same,promoter activity interaction Z-score,[5]; [12],0.762 ± 0.056
same,promoter activity interaction Z-score,[5]; [13],1.14 ± 0.33
same,promoter activity interaction Z-score,[5]; [14],0.129 ± 0.011
same,promoter activity interaction Z-score,[5]; [15],0.395 ± 0.56
same,promoter activity interaction Z-score,[5]; [16],0.33 ± 0.14
same,promoter activity interaction Z-score,[5]; [17],-0.159 ± 0.14
same,promoter activity interaction Z-score,[5]; [18],-0.0403 ± 0.17
same,promoter activity interaction Z-score,[5]; [19],0.042 ± 0.74
same,promoter activity interaction Z-score,[5]; [20],0.223 ± 0.48
same,promoter activity interaction Z-score,[5]; [21],-0.276 ± 0.24
same,promoter activity interaction Z-score,[5]; [22],-0.36 ± 0.58
same,promoter activity interaction Z-score,[5]; [23],-0.182 ± 0.36
same,promoter activity interaction Z-score,[6]; [8],-0.0849 ± 0.038
same,promoter activity interaction Z-score,[6]; [9],-0.0801 ± 0.073
same,promoter activity interaction Z-score,[6]; [10],-0.113 ± 0.058
same,promoter activity interaction Z-score,[6]; [11],0.0191 ± 0.33
same,promoter activity interaction Z-score,[6]; [12],0.0167 ± 0.12
same,promoter activity interaction Z-score,[6]; [13],-0.0796 ± 0.033
same,promoter activity interaction Z-score,[6]; [14],-0.0193 ± 0.2
same,promoter activity interaction Z-score,[6]; [15],0.0258 ± 0.27
same,promoter activity interaction Z-score,[6]; [16],-0.0633 ± 0.035
same,promoter activity interaction Z-score,[6]; [17],-0.258 ± 0.028
same,promoter activity interaction Z-score,[6]; [18],-0.159 ± 0.19
same,promoter activity interaction Z-score,[6]; [19],-0.00763 ± 0.11
same,promoter activity interaction Z-score,[6]; [20],-0.154 ± 0.0074
same,promoter activity interaction Z-score,[6]; [21],-0.357 ± 0.097
same,promoter activity interaction Z-score,[6]; [22],-0.388 ± 0.16
same,promoter activity interaction Z-score,[6]; [23],-0.0342 ± 0.11
same,promoter activity interaction Z-score,[7]; [8],0.0786 ± 0.23
same,promoter activity interaction Z-score,[7]; [9],0.206 ± 1.2
same,promoter activity interaction Z-score,[7]; [10],-0.339 ± 0.25
same,promoter activity interaction Z-score,[7]; [11],-0.485 ± 0.31
same,promoter activity interaction Z-score,[7]; [12],-0.478 ± 0.28
same,promoter activity interaction Z-score,[7]; [13],0.198 ± 0.13
same,promoter activity interaction Z-score,[7]; [14],-0.000984 ± 1.4
same,promoter activity interaction Z-score,[7]; [15],-0.431 ± 0.54
same,promoter activity interaction Z-score,[7]; [16],0.0142 ± 0.56
same,promoter activity interaction Z-score,[7]; [17],-0.267 ± 0.49
same,promoter activity interaction Z-score,[7]; [18],0.254 ± 0.35
same,promoter activity interaction Z-score,[7]; [19],-0.273 ± 0.31
same,promoter activity interaction Z-score,[7]; [20],-0.957 ± 1.4
same,promoter activity interaction Z-score,[7]; [21],-0.659 ± 0.07
same,promoter activity interaction Z-score,[7]; [22],-0.565 ± 0.4
same,promoter activity interaction Z-score,[7]; [23],-0.633 ± 0.011
